{
  "source": "the antibiotic and cytotoxicity screens of Wong et al. (2023)",
  "note": "Among all 39,000 compounds or so, about 500 (1.3%) were called active. Shown is part of a subset that was picked to be rich in actives.",
  "data": [
    {"test_system": "S. aureus RN4220", "assay": "growth inhibition call (relative growth <= 0.2)", "conditions": "50 µM", "values": [
      {"smiles": "CN1CCN(c2c(F)cc3c(=O)c(C(=O)O)cn(CCF)c3c2F)CC1", "growth inhibition call": "active"},
      {"smiles": "O=c1[nH]c(=O)n(C2CC(O)C(CO)O2)cc1F", "note": "(stereo not drawn)", "growth inhibition call": "inactive"},
      {"smiles": "C[C@@H]1CN([C@@H](C)CO)C(=O)c2cccc(NS(C)(=O)=O)c2O[C@H]1CN(C)C(=O)Nc1ccc(C(F)(F)F)cc1", "growth inhibition call": "active"},
      {"smiles": "C[C@H](CO)N1C[C@H](C)[C@@H](CN(C)S(C)(=O)=O)Oc2cc(-c3ccccc3F)ccc2S1(=O)=O", "growth inhibition call": "inactive"},
      {"smiles": "CC(C)NC(=O)N(C)C[C@@H]1Oc2ccc(NS(=O)(=O)c3cccs3)cc2CC(=O)N([C@@H](C)CO)C[C@@H]1C", "growth inhibition call": "inactive"},
      {"smiles": "COc1ccc(C[C@H](N)C(=O)N[C@H]2[C@@H](O)[C@@H](n3cnc4c(N(C)C)ncnc43)O[C@@H]2CO)cc1", "growth inhibition call": "active"},
      {"smiles": "CC(C)[Si](C#CCCCC#N)(O[C@H](c1ccccc1)c1cn(Cc2cccc(Cl)c2)nn1)C(C)C", "growth inhibition call": "active"},
      {"smiles": "CCCN(C)C[C@@H]1OCCCC[C@@H](C)Oc2ccc(NC(=O)Nc3ccc(F)cc3)cc2C(=O)N([C@H](C)CO)C[C@H]1C", "growth inhibition call": "inactive"},
      {"smiles": "C[C@@H]1CN([C@@H](C)CO)C(=O)c2cc(NC(=O)CCC(F)(F)F)ccc2O[C@H]1CN(C)C(=O)Nc1ccc(C(F)(F)F)cc1", "growth inhibition call": "inactive"},
      {"smiles": "Cc1cccc2c1OCC[C@@H](N)C2=O", "growth inhibition call": "inactive"},
      {"smiles": "C[C@H]1CN([C@@H](C)CO)C(=O)CCCn2nncc2CO[C@H]1CN(C)C(=O)Nc1ccc(C(C)(C)C)cc1", "growth inhibition call": "inactive"},
      {"smiles": "C[C@H](CO)N1C[C@H](C)[C@H](CN(C)C(=O)CCCN(C)C)OCCCC[C@H](C)Oc2ccc(NC(=O)Nc3ccc(C(F)(F)F)cc3)cc2C1=O", "growth inhibition call": "inactive"},
      {"smiles": "C[C@@H]1CCCCO[C@@H](CN(C)C(=O)Nc2ccc(C(F)(F)F)cc2)[C@H](C)CN([C@@H](C)CO)C(=O)c2cc(NC(=O)c3ccncc3)ccc2O1", "growth inhibition call": "inactive"},
      {"smiles": "NCC1OC(OC2C(N)CC(N)C(OC3OC(CO)C(O)C(N)C3O)C2O)C(N)CC1O", "note": "(stereo not drawn)", "growth inhibition call": "active"},
      {"smiles": "C[C@H](CO)N1C[C@H](C)[C@@H](CN(C)S(=O)(=O)c2cn(C)cn2)Oc2ccc(NC(=O)CCCN(C)C)cc2C1=O", "growth inhibition call": "inactive"},
      {"smiles": "CC(=O)Oc1ccccc1C(=O)Nc1ncc([N+](=O)[O-])s1", "growth inhibition call": "active"},
      {"smiles": "O=C(C[C@@H]1CC[C@@H]2[C@H](COC[C@@H](O)CN2C(=O)Nc2cc(Cl)cc(Cl)c2)O1)N1CCOCC1", "growth inhibition call": "active"},
      {"smiles": "O=C1C=C(O)C(=O)c2ccccc21", "growth inhibition call": "inactive"},
      {"smiles": "O=C(C[C@H]1CC[C@@H](NC(=O)CN2CCOCC2)[C@H](CO)O1)NCCc1ccccc1", "growth inhibition call": "inactive"},
      {"smiles": "C[C@@H]1CN([C@@H](C)CO)C(=O)Cc2cc(NC(=O)c3ccncc3)ccc2O[C@H]1CN(C)S(=O)(=O)c1ccc(Cl)cc1", "growth inhibition call": "inactive"},
      {"smiles": "C[C@@H]1CN([C@H](C)CO)C(=O)Cc2cc(NC(=O)Nc3ccc4c(c3)OCO4)ccc2O[C@H]1CN(C)S(C)(=O)=O", "growth inhibition call": "inactive"},
      {"smiles": "CCc1nc2ccc(C(=O)N3CCN(S(=O)(=O)CC)CC3)cn2c1N(C)Cc1ccc(Cl)cc1", "growth inhibition call": "inactive"},
      {"smiles": "Cc1ccc(S(=O)(=O)N2C[C@@H](O)COC[C@H]3O[C@@H](CC(=O)NCCN4CCCCC4)CC[C@@H]32)cc1", "growth inhibition call": "inactive"},
      {"smiles": "Cc1cccnc1[C@H](c1ccc(F)cc1)N(C)C(=O)C1CCN(CCn2cnc3c2c(=O)n(C)c(=O)n3C)CC1", "growth inhibition call": "inactive"},
      {"smiles": "O=C(C[C@H]1CC[C@H]2[C@@H](COC[C@H](O)CN2C(=O)Nc2ccc(Cl)c(Cl)c2)O1)NCc1ccncc1", "growth inhibition call": "inactive"},
      {"smiles": "C[C@@H]1CN([C@H](C)CO)C(=O)CCCn2nncc2CO[C@H]1CN(C)C(=O)Nc1ccc(C(C)(C)C)cc1", "growth inhibition call": "inactive"},
      {"smiles": "CCC[C@H]1CN(S(=O)(=O)c2c(C)cc(C)c3nonc23)C[C@@H]1N", "growth inhibition call": "inactive"},
      {"smiles": "CC(C)(C)CC(C)(C)c1ccc(OCCOCC[N+](C)(C)Cc2ccccc2)cc1.[Cl-]", "growth inhibition call": "active"},
      {"smiles": "Nc1ccn([C@@H]2O[C@H](CO)[C@@H](O)C2(F)F)c(=O)n1", "growth inhibition call": "inactive"},
      {"smiles": "C[C@H](CO)N1C[C@H](C)[C@H](CN(C)Cc2cncnc2)Oc2ncc(C#C[C@@H](C)O)cc2C1=O", "growth inhibition call": "inactive"},
      {"smiles": "COc1ccccc1C#Cc1cnc2c(c1)C(=O)N([C@@H](C)CO)C[C@H](C)[C@@H](CN(C)S(=O)(=O)c1cn(C)cn1)O2", "growth inhibition call": "inactive"},
      {"smiles": "Cc1ccc(S(=O)(=O)O)cc1.NC1CCN(c2nc3c(cc2F)c(=O)c(C(=O)O)cn3-c2ccc(F)cc2F)C1.O", "note": "(stereo not drawn)", "growth inhibition call": "inactive"},
      {"smiles": "O=C(NCCN1CCOCC1)C(=O)NC[C@H]1OCCN1S(=O)(=O)c1ccc(F)cc1", "growth inhibition call": "inactive"},
      {"smiles": "O=C1OCCN1N=Cc1ccc([N+](=O)[O-])o1", "growth inhibition call": "active"},
      {"smiles": "O=C(C[C@@H]1CC[C@H](NC(=O)Cc2ccccn2)[C@H](CO)O1)NCCCN1CCOCC1", "growth inhibition call": "inactive"},
      {"smiles": "C[C@H](CO)N1C[C@H](C)[C@H](CN(C)Cc2ccc(Cl)c(Cl)c2)Oc2ccc(NC(=O)Cn3cnnn3)cc2CC1=O", "growth inhibition call": "inactive"},
      {"smiles": "C[C@H]1CCCCO[C@H](CN(C)C(=O)CCC(F)(F)F)[C@@H](C)CN([C@@H](C)CO)C(=O)c2cc(NC(=O)Cc3ccccc3)ccc2O1", "growth inhibition call": "inactive"},
      {"smiles": "CC(=O)c1ccccc1OC[C@@H](O)CN(CCO)CCO", "growth inhibition call": "inactive"},
      {"smiles": "COC(=O)/C=C/c1cn([C@H]2OC[C@@H](CO)[C@@H]2O)c(=O)[nH]c1=O", "growth inhibition call": "inactive"},
      {"smiles": "C[C@H](CO)N1C[C@H](C)[C@@H](CN(C)C(=O)Nc2ccc(C(F)(F)F)cc2)Oc2c(NC(=O)C3CCCCC3)cccc2C1=O", "growth inhibition call": "inactive"},
      {"smiles": "Cc1oc(=O)oc1CN1CCN(c2cc3c(cc2F)c(=O)c(C(=O)O)c2n3C(C)S2)CC1", "note": "(stereo not drawn)", "growth inhibition call": "active"},
      {"smiles": "C[C@@H]1CN([C@@H](C)CO)C(=O)c2cc(NC(=O)c3ccccc3)ccc2O[C@@H](C)CCCCO[C@H]1CN(C)Cc1ccc2c(c1)OCO2", "growth inhibition call": "inactive"},
      {"smiles": "Cc1noc(C)c1NC(=O)N(C)C[C@H]1OCCCC[C@@H](C)Oc2ccc(NS(=O)(=O)c3ccc(F)cc3)cc2C(=O)N([C@H](C)CO)C[C@@H]1C", "growth inhibition call": "inactive"},
      {"smiles": "CO[C@@H]1CN(C)C(=O)c2ccc(NC(=O)CN(C)C)cc2OC[C@@H](C)N(C(=O)C2CCOCC2)C[C@H]1C", "growth inhibition call": "inactive"},
      {"smiles": "CCC(C)C1OC2(C=CC1C)CC1CC(CC=C(C)C(OC3CC(OC)C(OC4CC(OC)C(NC(C)=O)C(C)O4)C(C)O3)C(C)C=CC=C3COC4C(O)C(C)=CC(C(=O)O1)C34O)O2", "note": "(stereo not drawn)", "growth inhibition call": "inactive"},
      {"smiles": "C[C@@H]1CN([C@H](C)CO)C(=O)Cc2cc(NC(=O)CCCCCC(=O)Nc3ccccc3N)ccc2O[C@@H]1CN(C)C(=O)Nc1ccc(C(F)(F)F)cc1", "growth inhibition call": "inactive"},
      {"smiles": "CC(C)NC(=O)Nc1cccc2c1O[C@@H](CN(C)S(=O)(=O)c1ccc(F)cc1)[C@H](C)CN([C@@H](C)CO)C2=O", "growth inhibition call": "inactive"},
      {"smiles": "O=C(C[C@H]1CC[C@@H]2[C@H](COC[C@H](O)CN2C(=O)Nc2cccc(Cl)c2)O1)NCCCN1CCOCC1", "growth inhibition call": "inactive"},
      {"smiles": "CCCc1c(SCCCOc2ccc(C(C)=O)c(OCCCC(=O)O)c2CCC)ccc(C(C)=O)c1O", "growth inhibition call": "active"},
      {"smiles": "CN(CCCCCCCCCCN(C)C(=O)Oc1cccc([N+](C)(C)C)c1)C(=O)Oc1cccc([N+](C)(C)C)c1", "growth inhibition call": "active"},
      {"smiles": "C[C@H](CO)N1C[C@H](C)[C@H](CN(C)Cc2ccc(-c3ccccc3)cc2)Oc2c(NC(=O)C3CC3)cccc2C1=O", "growth inhibition call": "inactive"},
      {"smiles": "C[C@H]1CN([C@@H](C)CO)C(=O)c2cc(NC(=O)NC3CCCCC3)ccc2O[C@H]1CN(C)C(=O)Nc1cccc2ccccc12", "growth inhibition call": "inactive"},
      {"smiles": "CC(=O)OCC1=C(C(=O)[O-])N2C(=O)C(NC(=O)CSc3ccncc3)C2SC1.[Na+]", "note": "(stereo not drawn)", "growth inhibition call": "active"},
      {"smiles": "C[C@@H]1CN([C@H](C)CO)C(=O)c2c(c3ccccc3n2C)-c2ccccc2CO[C@H]1CN(C)Cc1ccc(C(=O)O)cc1", "growth inhibition call": "inactive"},
      {"smiles": "Cn1cnc(CCNC(=O)C[C@@H]2CC[C@H]3[C@@H](COC[C@H](O)CN3C(=O)Nc3ccc(Cl)cc3)O2)c1", "growth inhibition call": "inactive"},
      {"smiles": "CO[C@@H]1CN(C)C(=O)c2ccc(NS(=O)(=O)CC(F)(F)F)cc2OC[C@@H](C)N(C(=O)c2ccc3c(c2)OCO3)C[C@H]1C", "growth inhibition call": "inactive"},
      {"smiles": "O=C(C[C@@H]1CC[C@H]2[C@@H](COC[C@H](O)CN2C(=O)Nc2ccc(Cl)c(Cl)c2)O1)NCc1ccc(Cl)c(Cl)c1", "growth inhibition call": "active"},
      {"smiles": "Cc1ccc(S(=O)(=O)N(C)C[C@H]2Oc3ccc(NC(=O)Nc4cccc5ccccc45)cc3C(=O)N([C@@H](C)CO)C[C@@H]2C)cc1", "growth inhibition call": "inactive"},
      {"smiles": "C[C@H](CO)N1C[C@H](C)[C@@H](CN(C)C(=O)C2CCCCC2)OCCCC[C@H](C)Oc2ccc(NC(=O)Nc3ccc(C(F)(F)F)cc3)cc2C1=O", "growth inhibition call": "inactive"},
      {"smiles": "CCS(=O)(=O)Nc1ccc2c(c1)C(=O)N(C)[C@H]1CC[C@@H](CC(=O)NCc3ccc(OC)cc3)O[C@@H]1CO2", "growth inhibition call": "inactive"},
      {"smiles": "COc1ccc(NC(=O)N(C)C[C@H]2Oc3c(NC(=O)c4ccc(-c5nccs5)cc4)cccc3C(=O)N([C@@H](C)CO)C[C@H]2C)cc1", "growth inhibition call": "inactive"},
      {"smiles": "Cc1cc(O[C@@H](CCC(F)(F)F)c2ccc(C(=O)NCCC(=O)O)cc2)cc(C)c1-c1ccc(C(C)(C)C)cc1", "growth inhibition call": "active"},
      {"smiles": "C[C@H]1CN([C@@H](C)CO)C(=O)CCCn2nncc2CO[C@H]1CN(C)C(=O)Nc1ccc(C(F)(F)F)cc1", "growth inhibition call": "active"},
      {"smiles": "COc1cc(C=O)ccc1O", "growth inhibition call": "inactive"},
      {"smiles": "COc1ccc(CN(C)C[C@@H]2Oc3ccc(NS(C)(=O)=O)cc3CC(=O)N([C@@H](C)CO)C[C@H]2C)cc1", "growth inhibition call": "inactive"},
      {"smiles": "C[C@@H](N)c1ccc(F)cc1F", "growth inhibition call": "inactive"},
      {"smiles": "C[C@@H]1CCCCO[C@H](CN(C)C(=O)CCCN(C)C)[C@@H](C)CN([C@@H](C)CO)C(=O)c2cc(NC(=O)Nc3cccc4ccccc34)ccc2O1", "growth inhibition call": "inactive"},
      {"smiles": "CC1CCC2(C)C(C=O)=CCCC2C1(C)CC1OC(O)C(=O)C12CO2", "note": "(stereo not drawn)", "growth inhibition call": "active"},
      {"smiles": "c1ccc(CCNc2ccnc3cc4ccccc4cc23)cc1", "growth inhibition call": "active"},
      {"smiles": "Cc1cc(O)c(C=O)c(O)c1C(=O)O", "growth inhibition call": "inactive"},
      {"smiles": "NC(=O)N1C(=O)[C@H]2[C@H](C1=O)[C@H]1C=C(CCCO)[C@@H]2[C@H](c2cccs2)N1Cc1cc2c(cc1Br)OCO2", "growth inhibition call": "inactive"},
      {"smiles": "Cc1ccc(N(c2ccc(C)cc2)c2cccnc2)cc1", "growth inhibition call": "active"},
      {"smiles": "CC1(C)S[C@@H]2[C@H](NC(=O)C3(N)CCCCC3)C(=O)N2[C@H]1C(=O)O", "growth inhibition call": "active"}
    ]}
  ]
}
